Experimental data taken from PubChem BioAssay (NCATS).
Records with an inconclusive call do not appear. A call without a number means that no potency is given here. Activity calls are given as the source filed them. Calls come from the whole dose curve; as a rule, active = well fitted curve in the direction sought with a large enough effect; inconclusive = small, poorly fitted or top-dose-only effect, or another doubt; inactive = no such curve, though single readings can be large; an effect the other way counts as inactive or inconclusive.

Assays:
[1] = Cellular Toxicity (caspase-3) HepG2 (AID 654);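 note: cells exposed to compound for 16 hours before reading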
Procedure, shortened: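 qHTS, HepG2, 1500 cells/well, complete medium; cpd 16 h 37 °C; Caspase-Glo 3/7, 20 min RT; lum. Norm: DMSO vs 100 uM tamoxifen; AC50 Hill fit.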

[2] = Cellular Toxicity (caspase-3) Jurkat (AID 655);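 note: cells exposed to compound for 16 h at 37 °C before reading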
Procedure, shortened: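 Luminescent Caspase-Glo 3/7 read-out (20 min, room temperature) after 16 h compound treatment at 37 C of 5000 Jurkat cells per well. AC50 derived by Hill-equation fitting, scaled between DMSO basal and 100 uM tamoxifen stimulation.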

[3] = Cellular Toxicity (caspase-3) HUV-EC-C (AID 656)
Procedure, shortened: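 Luminescent Caspase-Glo 3/7 readout after 16 h, 37 °C compound exposure of HUV-EC-C endothelial cells, 1000 per well, complete medium. AC50 derived by Hill fitting, with DMSO as baseline and 100 uM tamoxifen as full activation.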

[4] = Cellular Toxicity (caspase-3) SHSY5Y (AID 657); note: potency is the fitted concentration of half-maximal effect
Procedure, shortened: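 Luminescent Caspase-Glo 3/7 read-out, 1 hr room temperature, follows 16 hours of compound treatment of SH-SY5Y cells at 37 °C. Normalization: DMSO basal, 10 uM staurosporine as 100%; AC50 values from Hill-equation concentration-response fits.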

[5] = Cellular Toxicity (caspase-3) BJ (AID 658); settings: Potency: caspase-3 activation; note: potency is the fitted concentration of half-maximal effect
Procedure, shortened: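 BJ human foreskin fibroblasts, 1000 cells/well, treated 16 hours at 37 °C in complete medium; caspase 3/7 activity by Caspase-Glo luminescence after 1 hr at room temperature. Normalized to DMSO and 10 uM staurosporine; AC50 from Hill fits.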

[6] = Cellular Toxicity (caspase-3) MRC-5 (AID 659)
Procedure, shortened: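 MRC-5 human normal lung fibroblasts, 1500 cells/well, treated 16 h at 37 °C in complete medium. Caspase 3/7 measured by Caspase-Glo luminescence after 1 h at room temperature. Normalized to DMSO and 10 uM staurosporine; AC50 from Hill fit.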

[7] = Cellular Toxicity (caspase-3) Mesangial (AID 660);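 note: combined caspase 3 and 7 activity read by Caspase-Glo luminescence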
Procedure, shortened: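 Concentration-response qHTS: compound-induced rise in caspase 3/7 luminescence in human mesangial cells after 16 h, normalized to DMSO and 100 uM tamoxifen controls.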

[8] = Cellular Toxicity (caspase-3) SK-N-SH (AID 661); settings: SK-N-SH caspase-3 activation, qHTS; caspase-3 activation: at 91.7 µM (top of the series), DMSO as zero, staurosporine as full; note: potency is the fitted concentration of half-maximal effect
Procedure, shortened: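 Caspase 3/7 activation is measured as a luminescence increase from aminoluciferin released by substrate cleavage in SK-N-SH cells after 16 hr compound treatment; values are AC50 from concentration-response curves.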

[9] = Cellular Toxicity (caspase-3) H-4-II-E (AID 663);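 note: cells exposed to compound for 16 hr before readout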
Procedure, shortened: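 Rat hepatoma H-4-II-E cells (1500/well) plated 5 hr, then exposed to compound titrations for 16 hr at 37 °C. Caspase-Glo 3/7 luminescence read after 20 min at RT; data normalized to DMSO and 100 uM tamoxifen, AC50 from Hill fits.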

Structure (SMILES) | outcome [1] | Potency [2] | outcome [3] | Potency [4] | Potency [5] | outcome [6] | outcome [7] | Potency [8] | outcome [9] | caspase-3 activation [8]
O=P(O)(O)O | inactive | inactive | inactive | inactive | inactive | inactive | inactive | inactive | inactive | –
NCCN | inactive | inactive | inactive | inactive | inactive | inactive | inactive | inactive | inactive | –
NC(N)=O | inactive | inactive | inactive | inactive | inactive | inactive | inactive | inactive | inactive | –
CC[C@H]1OC(=O)[C@H](C)[C@@H](O[C@H]2C[C@@](C)(OC)[C@@H](O)[C@H](C)O2)[C@H](C)[C@@H](O[C@@H]2O[C@H](C)C[C@H](N(C)C)[C@H]2O)[C@](C)(O)C[C@@H](C)CN(C)[C@H](C)[C@@H](O)[C@]1(C)O | inactive | inactive | inactive | inactive | inactive | inactive | inactive | – | inactive | –
O=c1n(CC2CO2)c(=O)n(CC2CO2)c(=O)n1CC1CO1 (stereo unspecified) | inactive | – | inactive | 12.6 µM (active) | inactive | inactive | inactive | 15.8 µM (active) | inactive | –
CCCCO | inactive | inactive | inactive | inactive | inactive | inactive | inactive | inactive | inactive | –
CC/C=C\C/C=C\C/C=C\CCCCCCCC(=O)O | inactive | inactive | inactive | inactive | inactive | inactive | inactive | inactive | inactive | –
C=C1C(CCl)(CCl)C2(Cl)C(Cl)C(Cl)C1(Cl)C2(Cl)Cl (stereo unspecified) | inactive | – | – | 39.8 µM (active) | 63.1 µM (active) | – | – | – | – | 90.5% (active)
CC(C)O | inactive | inactive | inactive | inactive | inactive | inactive | inactive | inactive | inactive | –
CC(C)(C)CC(C)(C)c1ccc(OCCO)cc1 | inactive | inactive | inactive | inactive | inactive | inactive | inactive | inactive | inactive | –
C[C@H](CCC(=O)O)[C@H]1CC[C@H]2[C@@H]3CC[C@@H]4C[C@H](O)CC[C@]4(C)[C@H]3C[C@H](O)[C@]12C | inactive | inactive | inactive | inactive | inactive | inactive | inactive | inactive | inactive | –
ClC(Cl)Cl | inactive | inactive | inactive | inactive | inactive | inactive | inactive | inactive | inactive | –
CC1=CC(=O)NS(=O)(=O)O1 | inactive | inactive | inactive | inactive | inactive | inactive | inactive | inactive | inactive | –
CO | inactive | inactive | inactive | inactive | inactive | inactive | inactive | inactive | inactive | –
Nc1ncnc2c1ncn2[C@H]1CC[C@@H](CO)O1 | inactive | – | inactive | inactive | inactive | inactive | inactive | inactive | inactive | –
c1ccc2ccccc2c1 | inactive | inactive | inactive | inactive | inactive | inactive | inactive | inactive | inactive | –
OC[C@H]1O[C@@H]2O[C@H]3[C@H](O)[C@@H](O)[C@@H](O[C@H]4[C@H](O)[C@@H](O)[C@@H](O[C@H]5[C@H](O)[C@@H](O)[C@@H](O[C@H]6[C@H](O)[C@@H](O)[C@@H](O[C@H]7[C@H](O)[C@@H](O)[C@@H](O[C@H]1[C@H](O)[C@H]2O)O[C@@H]7CO)O[C@@H]6CO)O[C@@H]5CO)O[C@@H]4CO)O[C@@H]3CO | inactive | inactive | inactive | inactive | inactive | inactive | inactive | inactive | inactive | –
CO/N=C(/C(=O)N[C@@H]1C(=O)N2C(C(=O)O)=C(COC(N)=O)CS[C@H]12)c1ccco1 | inactive | inactive | inactive | inactive | inactive | inactive | inactive | inactive | inactive | –
C[C@H](CCC(=O)O)[C@H]1CC[C@H]2[C@@H]3[C@H](O)C[C@@H]4C[C@H](O)CC[C@]4(C)[C@H]3C[C@H](O)[C@]12C | inactive | inactive | inactive | inactive | inactive | inactive | inactive | inactive | inactive | –
Cc1ncc[nH]1 | inactive | inactive | inactive | inactive | inactive | inactive | inactive | inactive | inactive | –
[O-][N+](=Nc1ccccc1)c1ccccc1 | inactive | inactive | inactive | inactive | inactive | inactive | inactive | inactive | inactive | –
OB(O)O | inactive | inactive | inactive | inactive | inactive | inactive | inactive | inactive | inactive | –
O.O.O.O.O.O.O.O=S(=O)([O-])[O-].[Co+2] | inactive | inactive | inactive | inactive | inactive | inactive | inactive | inactive | inactive | –
OCl | inactive | inactive | inactive | inactive | inactive | inactive | inactive | inactive | inactive | –
Oc1cccc(O)c1O | inactive | inactive | inactive | inactive | inactive | inactive | inactive | inactive | inactive | –
C/C=C/C=C/C(=O)O | inactive | inactive | inactive | inactive | inactive | inactive | inactive | inactive | inactive | –
